SW480 rerep = DNA re-replication induction in SW480 cells; SW480 DNA re-replication, Hoechst DNA content imaging, 48 h; actives 1.8% (n = 340,000); AID 624297; Potency, µM (top dose mostly 46.1 µM), without a hit: top-dose re-replication activation, hits mostly activators; note: potency is the fitted concentration of half-maximal effect; % of control where 0% means no effect; nearly all actives have a fitted effect of over 55% in size
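Hoechst fluorescence of nuclei (405 nm excitation, 500-530 nm emission) measured by plate-scanning imager after 48 hr compound exposure at 37 C; re-replication scored as increased number of nuclei with elevated intensity.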
VP16 counter = Gal4-VP16 reporter inhibition counter-screen; AID 2546; Potency, µM (doses to about 53.6 µM), for the others: at the top dose activity, negative = inhibition, actives largely listed as inhibitors; Drosophila S2 Gal4-VP16 UAS-luciferase, luminescence, 20 h; actives 3.5% (n = 310,000);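 note: Gal4-VP16 expression switched on by copper sulfate through the metallothionein promoter; potency is the fitted concentration of half-maximal effect; % is set by controls: 0 for no effect and ±100 for the full control effect; nearly all actives have a fitted effect of over 50% in size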
MCF10A rerep = DNA re-replication induction in MCF 10a cells; AID 624296; actives 2.9% (n = 350,000); Potency, µM (series often up to 46.1 µM), without a hit: at the highest dose activity, positive = re-replication, usual class: activators; MCF 10A DNA re-replication, Hoechst nuclear intensity, 48 h; note: potency is the fitted concentration of half-maximal effect; % of control where 0% means no effect; nearly all actives have a fitted effect of over 50% in size
RORg inh = blocks mouse ROR gamma transcriptional activity; actives 5.4% (n = 310,000); Drosophila S2 Gal4-RORgamma UAS-luciferase reporter, 20 h; Potency, µM (series often up to 53.6 µM), for the others: at the top dose activity change, negative = inhibition, actives largely listed as inhibitors; AID 2551; P51450; note: potency is the fitted concentration of half-maximal effect; % is set by controls: 0 for no effect and ±100 for the full control effect; nearly all actives have a fitted effect of over 60% in size
Target sequence (P51450 whole entry, looked up, the tested form may be a part): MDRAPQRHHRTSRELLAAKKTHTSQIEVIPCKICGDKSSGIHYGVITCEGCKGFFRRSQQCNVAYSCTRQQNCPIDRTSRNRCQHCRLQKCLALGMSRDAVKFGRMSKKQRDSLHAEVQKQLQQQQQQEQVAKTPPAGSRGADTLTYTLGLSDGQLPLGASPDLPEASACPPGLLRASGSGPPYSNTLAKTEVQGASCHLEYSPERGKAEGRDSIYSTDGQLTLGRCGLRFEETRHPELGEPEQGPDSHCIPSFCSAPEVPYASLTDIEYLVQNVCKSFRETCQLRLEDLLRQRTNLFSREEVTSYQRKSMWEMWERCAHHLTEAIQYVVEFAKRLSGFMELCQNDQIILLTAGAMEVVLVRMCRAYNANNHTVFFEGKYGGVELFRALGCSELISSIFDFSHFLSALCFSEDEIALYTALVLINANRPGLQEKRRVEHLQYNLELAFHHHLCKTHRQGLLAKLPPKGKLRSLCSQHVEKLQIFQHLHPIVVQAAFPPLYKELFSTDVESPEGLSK
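A Gal4/UAS one-hybrid system in insect cells: metallothionein-promoter Gal4–ROR gamma fusion plus Photinus luciferase reporter. Copper sulfate 700 uM final, 20 hr ambient incubation, luminescent detection after 10 min with reagent.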
Giardia kill = Giardia lamblia killing; Giardia lamblia trophozoite viability; activity change, % at 7.66 µM, hits read low; actives 0.15% (n = 340,000); AID 540267; in the data active = activity change below about -80%; inconclusive = between about -30% and that limit;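 note: parasites exposed to compound for two days anaerobically before the ATP read; % is set by controls: 0 for no effect and ±100 for the full control effect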
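Anaerobic 48 hrs incubation at 37 deg C of 100 trophozoites/well with test compounds; ATPLite 1-Step luminescence, 15-30 min RT, reports cellular ATP as viability.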
Chronic BCR inh = chronic active BCR signaling inhibition; actives 0.05% (n = 340,000); ABC-DLBCL IkBa-CBG/CBR reporter, luminescence ratio, 4 h; Potency, µM (titrated, usually from 46.1 µM), for inactives: top-dose activity change, negative = inhibition, most hits filed as inhibitors; active = well fitted inhibition curve with a large enough effect in the signal ratio, with a control signal flat, not every such curve was filed as active; inconclusive = small, poorly fitted or top-dose-only effect, or effect the other way, or a change in a side signal; the % refers to the signal ratio;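 note: potency is the fitted concentration of half-maximal effect; plate controls were basal doxycycline-induced cells for no effect and cells given 10 µM MG132 for full effect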
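Doxycycline induced both beetle luciferases in TMD8 lymphoma cells; IKK-driven degradation limits the IkappaBalpha-fused green signal, while red luminescence normalises for cell number and nonspecific effects. Compounds tested up to 46 uM, 4 hrs.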
* = called active by the depositor; u = inconclusive; x = no result given; [ ] = another dose, or the depositor's remark. The list is not random: actives were taken first. Their share in the collection is about 8.3%. Unless noted, calls come from the whole dose curve; as a rule, active = well fitted curve in the direction sought with a large enough effect; inconclusive = small, poorly fitted or top-dose-only effect, or another doubt; inactive = no such curve, though single readings can be large; an effect the other way counts as inactive or inconclusive.

SMILES	SW480 rerep	VP16 counter	MCF10A rerep	RORg inh	Giardia kill	Chronic BCR inh
CCS(=O)(=O)c1ccc2oc(SCC(=O)Nc3ccc(OC)cc3)nc2c1	u	-5%	-3%	31%	8	6%
CCc1ccc(Nc2nc(N)nc(CSc3nc4ccccc4s3)n2)cc1	2%	u	-3%	13µM*	-1	u
O=C(CSc1ncnc2scc(-c3ccccc3)c12)N1CCN(Cc2ccc3c(c2)OCO3)CC1	1%	u	u	22µM*	8	-16%
CCCS(=O)(=O)NCc1cn2cccc(C)c2n1	10µM*	-15%	2.6µM*	9%	0	5%
O=C(c1cc(COc2ccc3ncccc3c2)on1)N1CCCCCC1	u	u	9%	u	4	-7%
O=C(c1csnn1)N1CCC2(CCCN(Cc3ccccc3)C2)CC1	x	-7%	x	1%	x	x
COc1ccc(N(C(=O)c2cnccn2)C(C(=O)NC2CCCCC2)c2cc(OC)c(OC)c(OC)c2)cc1 (centres undefined)	-1%	8%	-3%	1%	10	-5%
CCc1cc(=O)oc2c(C)c(O[C@@H]3O[C@H](CO)[C@@H](O)[C@H](O)[C@H]3O)ccc12	u	-4%	-2%	8%	7	1%
CCCCCC(=O)NC(=S)Nc1ccc(Br)cc1C	5%	u	12%	10µM*	-19	u
COc1cccc(/C=N/NC(=O)CNC(=O)COc2ccccc2)c1O	3.3µM*	1µM*	6%	0.28µM*	27	1%
O=C(CCSc1ccccc1)Nc1nnc(-c2ccccc2)o1	-13%	11µM*	-1%	10µM*	17	-18%
O=C(CCl)NCCCN(C(=O)C(Cl)Cl)c1ccc([N+](=O)[O-])cc1	51%	-12%	9%	-18%	-6	u
Cc1ccc2c(c1)N(CC(=O)NCCCN1CCN(C)CC1)C(=O)CO2	6%	1%	-1%	0%	12	0%
CN(C)c1cccc(C(=O)Nc2nnc(Cc3ccccc3)s2)c1	10%	-12%	14%	-33%	-11	8%
O=C(NC1CCCc2ccccc21)C1CCN(c2nnc(-n3cccc3)s2)CC1 (centres undefined)	-1%	1%	16µM*	u	-2	4%
Cc1nn(CC(=O)OCC(=O)c2ccccc2)c(C)c1[N+](=O)[O-]	-12%	x	1%	x	-5	0%
COC(=O)C1=C(C)NC(=O)NC1c1ccc(-c2ccccc2Cl)o1 (centres undefined)	u	-5%	u	u	10	-31%
CCCCOc1ncnc2c1[nH]c1ccccc12	24%	10µM*	21%	u	-9	3%
Cc1nonc1C(=O)N1CCCC(N2CCN(c3ccc(F)cc3)CC2)C1 (centres undefined)	0%	-10%	-2%	0%	-15	-4%
Cc1cc(/C=C(\C#N)C(=O)N2CCCCC2)cc(C)c1O	u	u	u	-28%	13	u
CCOc1cc(NC(=S)NCC(C)C)c(OCC)cc1NC(=O)c1cccs1	1%	8.9µM*	u	4µM*	-8	1%
CCCCNC(=S)NNC(=O)c1csc(C)c1C	-7%	14µM*	7%	u	-11	u
Cc1cccc(C(=O)N[C@H](C(=O)Nc2nc3ccccc3[nH]2)C(C)C)c1	5.8µM*	u	5.8µM*	u	28	u
COc1cccc(OC)c1OC(=O)c1ccccc1	0%	x	-1%	x	-26	x
CN(C)CCNc1nc2sc3c(c2c(=O)n1CCc1ccccc1)CCCCC3	18µM*	-5%	u	-2%	-18	u
Cc1ccc(S(=O)(=O)N2CCC(=O)N(C(COCc3cccc(C)c3)Cc3ccccc3)CC2)cc1 (centres undefined)	u	-19%	8.2µM*	28%	26	-1%
Clc1ccc2c(c1)C(C1=NCCN1)c1ccccc1CS2 (centres undefined)	1.3µM*	-5%	1.6µM*	2%	0	0%
